Sampled rows, rich in hits. Any-hit rate of the full collection: about 3.5%.
MITF primary = inhibitors of human MITF | O75030 | AlphaScreen MITF homodimerization, bead proximity signal | inhibition, % at 2.6 µM | hit rate 0.91% among 650,000 | AID 1259374; in the data active = inhibition above about 50%
Target sequence (O75030 whole entry, looked up): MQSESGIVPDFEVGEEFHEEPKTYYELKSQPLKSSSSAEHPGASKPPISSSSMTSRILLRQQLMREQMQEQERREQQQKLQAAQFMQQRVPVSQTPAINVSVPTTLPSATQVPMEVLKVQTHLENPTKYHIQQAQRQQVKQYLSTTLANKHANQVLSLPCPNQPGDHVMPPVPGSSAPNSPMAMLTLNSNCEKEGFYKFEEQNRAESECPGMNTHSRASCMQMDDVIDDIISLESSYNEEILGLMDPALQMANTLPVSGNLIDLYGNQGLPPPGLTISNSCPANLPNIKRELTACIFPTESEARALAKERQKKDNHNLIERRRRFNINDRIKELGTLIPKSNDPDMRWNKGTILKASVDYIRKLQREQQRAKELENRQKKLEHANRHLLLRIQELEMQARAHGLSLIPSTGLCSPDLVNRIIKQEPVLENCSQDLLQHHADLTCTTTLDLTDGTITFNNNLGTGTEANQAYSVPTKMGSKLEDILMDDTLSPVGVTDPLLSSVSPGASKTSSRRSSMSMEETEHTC
GPR151 activ = activates the human receptor GPR151 | Q8TDV0 | PathHunter beta-arrestin GPR151 cells, luminescence | hit rate 1% among 650,000 | AID 1508602 | activation, % at 11.2 µM; in the data active = activation above about 4.9%
TEAD-YAP block = TEAD-YAP interaction inhibition; HEK-TIYL cells, TEAD-Gal4/YAP UAS-luciferase luminescence; inhibition, % at 9.12 µM; hit rate 1.4% among 640,000; AID 1259422; in the data active = inhibition above about 32%
FBW7 activator = human FBW7 E3 ligase activation, primary screen; Q969H0; normalized activity (activation), % at 26.1 µM; AlphaScreen FBW7–phospho-cyclin E peptide binding, activator screen; hit rate 0.13% among 650,000; in the data active = normalized activity above about 1.9%;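 note: purified mutant Fbw7 with reduced substrate affinity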
MITF confirm = human MITF inhibition, confirmation. AlphaScreen MITF homodimerization, biotin/His-MITF beads. hit rate 16% among 4,700. inhibition, % at 2.6 µM. shares compounds with MITF primary. AID 1259372;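 active = inhibition above a cutoff derived from the DMSO control wells, cut at about 28% in these data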;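 note: inhibitors lower the bead chemiluminescence by keeping MITF from dimerizing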
AlphaScreen intf2 = counter-screen: compounds optically interfering with AlphaScreen. shares compounds with MITF primary. LysRS AlphaScreen counterscreen, signal interference, triplicate. inhibition, % at 2.6 µM. hit rate 7.6% among 4,700;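 active = inhibition above a cutoff derived from the DMSO control wells, cut at about 30% in these data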
Each line names hits and unclear results; the compound was inactive in the other large screens (follow-up assays come after a bar, where shown).

O=C(c1cccc(-n2c(=S)[nH]c3cc(Cl)ccc3c2=O)c1)N1CCN(Cc2ccc3c(c2)OCO3)CC1	none
CCCCNC(=O)CCCC1=NS(=O)(=O)c2ccccc2N1	none
CC(C)(C)c1cc(CC(=O)O)c2c(c1)C(C)(C)CC2	TEAD-YAP block 47.9
Cc1[nH]c2ccccc2c1/C=N/N1C(=O)c2ccccc2C1=O	none
Cc1cc(NC(=O)NC2CC(=O)N(C3CCCC3)C2)ccc1Br (stereo not given)	none
Oc1ccc(CNc2cccc(F)c2)c2cccnc12	MITF primary 62, TEAD-YAP block 55 | MITF confirm 98 | AlphaScreen intf2 100
C=CCn1c(SCC(=O)O)nc2sc(C)c(C)c2c1=O	MITF primary 81.0 | MITF confirm inactive | AlphaScreen intf2 inactive
COc1ccccc1CN1CCN(Cc2ccco2)CC1	MITF primary 77 | MITF confirm inactive | AlphaScreen intf2 inactive
Cc1ccc2oc(C(=O)NCCc3ccc(S(N)(=O)=O)cc3)c(C)c2c1	none
O=C1CS/C(=N/N=C/c2ccccc2)N1	none
Cc1cc(Cl)c(OCCN2CCN(C)CC2)c(Br)c1	MITF primary 55.0 | MITF confirm inactive | AlphaScreen intf2 inactive
COc1cccc(C(NC(=O)c2ccccc2)c2ccc3cccnc3c2O)c1 (stereo not given)	none
COc1ccc(C2/C(=C(/O)c3ccc(C)cc3)C(=O)C(=O)N2CC(C)O)cc1OC (stereo not given)	MITF primary 67.9 | MITF confirm inactive | AlphaScreen intf2 inactive
O=CN1CCN(C(=O)COc2ccc(Br)cc2Cl)CC1	MITF primary 70 | MITF confirm inactive | AlphaScreen intf2 inactive
O=C(NC1CCCC1)c1ccc2nc(-c3ccccc3)c(-c3ccccc3)nc2c1	none
CCCCCCN(CCCCCC)CC(=O)Nc1c(C)c(CC)nc2ccccc12	MITF primary 68.9 | MITF confirm inactive | AlphaScreen intf2 inactive
COC(=O)N/N=C\c1c(C)nn(-c2ccccc2)c1Cl	none
Cc1cc(C(=O)OCC(=O)N(Cc2ccccc2)C(C)(C)C)c(C)o1	none
O=S(=O)(c1ccc2ccccc2c1)N1CCN(C2CCN(Cc3ccccc3)CC2)CC1	MITF primary 52 | MITF confirm inactive | AlphaScreen intf2 inactive
NC(=O)NC(=O)CN1C(=O)NC2(CCCCC2)C1=O	none
Cc1ccc(OCCn2cc(C(=S)N3CCCC3)c3ccccc32)cc1C	TEAD-YAP block 52.5
COC(=O)c1c(NC(=O)CCCOc2ccc(C)cc2)sc2c1CCCC2	MITF primary 78.0 | MITF confirm inactive | AlphaScreen intf2 inactive
CN(Cc1ccccc1)Cc1cc(-c2ncccn2)ccc1O	none
Cc1nc(N2CCCC2C(=O)NCc2cccs2)nc2cc(S(C)(=O)=O)ccc12 (stereo not given)	none
COc1cccc(NC(=O)Cn2c(=O)n(C)c3ncccc32)c1	none
CCCCNc1cc(N2CCN(CCO)CC2)c2noc3c2c1C(=O)c1ccccc1-3	MITF primary 54
CC1Cc2ccccc2N1C(=O)CN1CCc2ccccc2C1 (stereo not given)	none
CN(CCN1CCOCC1)C1CCN(C(=O)CNC(=O)/C=C/c2cccs2)CC1	MITF primary 62 | MITF confirm inactive | AlphaScreen intf2 inactive
C=CCc1ccccc1OCCOCCN1CCN(C)CC1	MITF primary 60 | MITF confirm inactive | AlphaScreen intf2 inactive
CCN1CCN(Cc2cccc(Oc3ccccc3)c2)CC1	MITF primary 66.4 | MITF confirm inactive | AlphaScreen intf2 inactive
CN1CCN(C(c2ccc(F)cc2)c2nnnn2C2CCCC2)CC1 (stereo not given)	none
COC(=O)C(NC(=O)c1ccccc1)(Nc1ncc(Cl)cc1Cl)C(F)(F)F (stereo not given)	none
COc1ccc(CCN(C)C2CCCN(Cc3ccoc3)C2)cc1OC (stereo not given)	none
CCOc1cccc(/C=N/NC(=O)c2ccc(C)cc2C)c1O	none
CCN(CC)c1ccc(/C=c2/sc3nc4ccccc4n3c2=O)cc1	TEAD-YAP block 46
O=C(CSCc1ccc(Cl)cc1)NCc1ccccc1	none
CCOC(=O)CSc1nnc(NC(=O)c2ccccc2F)s1	none
Oc1ccc(CNc2ccc(F)cc2)c2cccnc12	MITF primary 66 | MITF confirm 104 | AlphaScreen intf2 100
COc1ccc(/C=N/Nc2nncc(-c3ccccc3)n2)cc1Br	MITF primary 65 | MITF confirm inactive | AlphaScreen intf2 inactive
Cc1cc(S(=O)(=O)N2CCN(Cc3ccc(Cl)cc3)CC2)ccc1-n1cnnn1	MITF primary 60 | MITF confirm inactive | AlphaScreen intf2 inactive
CCN1CCN(CC(=O)c2ccc(Cl)s2)CC1	MITF primary 74 | MITF confirm inactive | AlphaScreen intf2 inactive
COCc1cc(C)nc(SCC(=O)Oc2ccccc2)c1C#N	none
CCOC(=O)N1CCN(CC(=O)N2c3ccccc3Sc3ccccc32)CC1	MITF primary 53 | MITF confirm inactive | AlphaScreen intf2 inactive
O=C(CCCn1c(SCc2cccc([N+](=O)[O-])c2)nc2ccsc2c1=O)NCCc1ccccc1	none
COc1cc(-c2c3cc(O)c(=O)cc-3oc3cc(O)c(O)cc23)cc(Cl)c1OC	MITF primary 98
Cc1ccccc1C(=O)O/N=C(\N)c1ccccn1	TEAD-YAP block 49
COc1ccc(OCC(O)CN2CCN(CCc3ccccn3)CC2)c(C(C)(C)C)c1 (stereo not given)	MITF primary 81 | MITF confirm inactive | AlphaScreen intf2 inactive
COc1ccc(N2C(=O)CN(C(=O)c3ccc(N4CCOCC4)cc3)CC2(C)C)cc1	none
Cc1cc(CSC(=N)N)c(O)c(C(C)(C)C)n1	none
CCC(C)c1ccccc1OCCOCCN1CCOCC1 (stereo not given)	MITF primary 76 | MITF confirm inactive | AlphaScreen intf2 inactive
CC(C)c1ccc(NC(=O)C(c2ccccc2)N(Cc2ccccc2)Cc2ccccc2)cc1 (stereo not given)	none
O=C1CCCN1CCCn1c(=S)[nH]c2cc3ccccc3cc2c1=O	MITF primary 65.8 | MITF confirm inactive | AlphaScreen intf2 inactive
CC(=O)N1CCSc2cc(S(=O)(=O)NC3CCCCCC3)ccc21	none
Cc1ccc(OCCOCCN2CCN(C)CC2)c([N+](=O)[O-])c1	MITF primary 87 | MITF confirm inactive | AlphaScreen intf2 inactive
O=C(Nc1ccc(F)cc1F)C1CCCN(c2ncnc3c2nc2n3CCCCC2)C1 (stereo not given)	none
Oc1ccc(Cn2cnc3ccccc32)c2cccnc12	MITF primary 95.2, TEAD-YAP block 51.4 | MITF confirm 96.1 | AlphaScreen intf2 100.6
c1ccc(-n2cnc3c(Nc4ccc(N5CCOCC5)cc4)nc(-c4ccc(N5CCOCC5)nc4)nc32)cc1	none
COc1cccc(/C=N/NC(=O)COc2cccc(C)c2C)c1O	none
Cc1ccc(OCC(=O)N2CC3(C)CC2CC(C)(C)C3)c([N+](=O)[O-])n1 (stereo not given)	MITF primary 51 | MITF confirm inactive | AlphaScreen intf2 inactive
CC(C)c1ccccc1OCC(O)CNC1CCN(Cc2ccccc2)C1 (stereo not given)	MITF primary 69 | MITF confirm inactive | AlphaScreen intf2 inactive
CCOC(=O)C1CCN(C(=O)c2cc3nc(-c4ccc(OC)cc4)cc(C(F)(F)F)n3n2)CC1	MITF primary 61 | MITF confirm inactive | AlphaScreen intf2 inactive
CCOC(=O)N1CCN(C(=S)Nc2ccc(S(N)(=O)=O)cc2)CC1	none
